From PubChem BioAssay (NCATS) come the findings set out here.

Assay [1] in a line: Primary qHTS for inhibitors of nuclear receptor binding SET domain protein 2 (NSD2) in an isogenic RCH-ACV NSD2 p.E1099K mutant (9B) (AID 1645876). (In general: In qHTS, concentration-response curves come from the screen itself.)
A short description of assay [2]: Primary qHTS for inhibitors of nuclear receptor binding SET domain protein 2 (NSD2) in an RCH-ACV wild type WT cells (2C) (AID 1645877).

The structures appear in SMILES notation. Results filed as inconclusive are left out. Active and inactive are the calls of the source. Calls come from the whole dose curve; as a rule, active = well fitted curve in the direction sought with a large enough effect; inconclusive = small, poorly fitted or top-dose-only effect, or another doubt; inactive = no such curve, though single readings can be large; an effect the other way counts as inactive or inconclusive.
Note: nearly all actives have a fitted effect of over 70% in size.
Potency is the fitted concentration of half-maximal effect.

For the molecule `C/C=C(/COC(=O)/C(C)=C/C)C(=O)OC(CC)c1ccc(OC)c(OC)c1` (stereo unspecified), the Potency result in assay [1] and in assay [2] was “inactive” each time.
Take `CC(C)=CCC/C(C)=C/CC/C(C)=C/COC1OC(COC2OCC(OC3OCC(O)C(O)C3O)C(O)C2O)C(O)C(OC2OC(C)C(OC3OC(C)C(OC4OCC(OC5OC(C)C(O)C(O)C5O)C(O)C4O)C(O)C3O)C(O)C2O)C1O` (stereo unspecified): the outcome in assay [1] and in assay [2] was “inactive [at 9.23 µM]” throughout.
With `C[C@@H]1CC[C@]2(C(=O)OC3OC(CO)C(O)C(O)C3O)CC[C@]3(C)C(=CCC4[C@@]5(C)CC[C@H](O)[C@](C)(C(=O)O)C5CC[C@]43C)C2[C@]1(C)O` (stereo partly specified), the Potency result in assay [1] and in assay [2] was “inactive” in each case.
With `CC1(C)CCC2(C(=O)OC3OC(CO)C(O)C(O)C3O)CCC3(C)C(=CCC4C5(C)CCC(O)C(C)(C(=O)O)C5CCC43C)C2C1O` (stereo unspecified), the Potency entry in assay [1] and in assay [2] was “inactive” throughout.
On to `C=C(C)C1CCC2(C(=O)O[C@@H]3O[C@H](CO[C@@H]4O[C@H](CO)[C@@H](O)[C@H](O)[C@H]4O)[C@@H](O)[C@H](O[C@@H]4O[C@@H](C)[C@H](O)[C@@H](O)[C@H]4O)[C@H]3O)CCC3(C(=O)O)C(CCC4C5(C)CCC(O)C(C)(C)C5CCC43C)C12` (stereo partly specified), for which the outcome in assay [1] and in assay [2] was “inactive [at 9.23 µM]” each time.
Turning to `O=C1NC(Cc2c[nH]c3ccccc23)C(=O)NC1Cc1c[nH]c2ccccc12` (stereo unspecified), the Potency result in assay [1] and in assay [2] was “inactive” each time.
`COc1ccc(CN2C(=O)C(=O)c3cc(S(=O)(=O)N4CCC[C@H]4COc4cccnc4)ccc32)cc1`: the Potency result in assay [1] and in assay [2] was “inactive” each time.
Consider `C/C=C/C1=CC2=C(CO1)C(=O)C(C)(O)C(OC(=O)c1c(C)cc(OC)cc1O)C2` (stereo unspecified), for which the Potency in assay [1] was 16 µM (active); in assay [2], 4.5 µM (active).
